# PubChem BioAssay (NCATS)
# Activity calls are given as the source filed them. Calls follow the shape of the full dose curve.
# Experiments:
# Test in all cases: Confirmatory Screen for Target Class Profiling of Small Molecule Inhibitors of Methyltransferases (AID 1745852); as to activity change, negative = inhibition: % is scaled to controls: 0 for no effect and ±100 for the full control effect
# [1] = biological target: Catechol O-methyltransferase (Homo sapiens) (UniProt P21964); conditions: MTase-Glo luminescence, SAH detection, recombinant enzyme; measured here: COMT max response; stronger effect = lower value
# Catechol O-methyltransferase (Homo sapiens), sequence (P21964 whole entry, looked up): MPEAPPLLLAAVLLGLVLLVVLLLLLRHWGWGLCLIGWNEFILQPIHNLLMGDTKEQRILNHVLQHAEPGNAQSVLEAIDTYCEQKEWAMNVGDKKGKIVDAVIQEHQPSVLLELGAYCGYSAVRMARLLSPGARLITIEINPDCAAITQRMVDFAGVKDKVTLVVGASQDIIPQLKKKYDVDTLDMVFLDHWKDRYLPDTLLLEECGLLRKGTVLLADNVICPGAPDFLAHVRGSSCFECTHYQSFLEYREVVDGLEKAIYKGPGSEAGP
# [2] = biological target: Guanidinoacetate N-methyltransferase (Homo sapiens) (UniProt Q14353); conditions: MTase-Glo luminescence, SAH detection, recombinant enzyme; activity change, negative = inhibition: at 57.3 µM (top of the series) unless noted; series mostly up to 57.3 µM
# [3] = biological target: Nicotinamide N-methyltransferase (Homo sapiens) (UniProt P40261); conditions: MTase-Glo luminescence, SAH detection, recombinant enzyme; measured here: NNMT max response; stronger effect = lower value
# Nicotinamide N-methyltransferase (Homo sapiens), sequence (P40261 whole entry, looked up): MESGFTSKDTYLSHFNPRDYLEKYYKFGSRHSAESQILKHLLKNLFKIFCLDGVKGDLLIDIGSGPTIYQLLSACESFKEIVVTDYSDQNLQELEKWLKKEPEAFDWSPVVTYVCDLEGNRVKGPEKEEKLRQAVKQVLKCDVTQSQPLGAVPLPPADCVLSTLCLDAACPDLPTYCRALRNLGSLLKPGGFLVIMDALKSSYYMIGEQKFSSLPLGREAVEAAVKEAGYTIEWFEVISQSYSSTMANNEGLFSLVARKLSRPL
# [4] = biological target: Phenylethanolamine N-methyltransferase (Homo sapiens) (UniProt P11086); conditions: MTase-Glo luminescence, SAH detection, recombinant enzyme; measured here: PNMT max response; stronger effect = lower value
# Phenylethanolamine N-methyltransferase (Homo sapiens), sequence (P11086 whole entry, looked up): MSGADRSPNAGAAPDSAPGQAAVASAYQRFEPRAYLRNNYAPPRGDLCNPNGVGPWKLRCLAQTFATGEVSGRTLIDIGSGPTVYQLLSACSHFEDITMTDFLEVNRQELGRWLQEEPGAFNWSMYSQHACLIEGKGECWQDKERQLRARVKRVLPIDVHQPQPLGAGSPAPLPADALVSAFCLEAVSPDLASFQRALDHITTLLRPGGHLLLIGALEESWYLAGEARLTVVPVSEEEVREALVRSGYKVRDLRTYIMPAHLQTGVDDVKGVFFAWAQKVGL
# Potency is read from the fitted curve at half-maximal effect.
Compound,activity [1] [%],"activity change, negative = inhibition [2]",activity [3] [%],activity [4] [%],Potency [2]
CCCC1c2cccn2CCN1C(=O)Nc1ccc(Br)cc1F (stereo unspecified),-8.21,-4.98%,-17,-10.2,
COc1ccc(S(=O)(=O)N2CCC(n3c(=O)[nH]c4ccccc43)CC2)cc1,-23.2,-12%,-15.3,-23.9,
CCN(CC)CCNC(=O)CCCc1nnc2n3nc(-c4ccccc4)nc3c3ccccc3n12,-2.75,0.717%,-0.56,-1.77,
Cn1c(=O)n(C)c2cc(S(=O)(=O)Nc3ccc(-c4nnc(-c5ccccc5)o4)c(Cl)c3)ccc21,-28.6,-7.85%,-40.4,-17.1,
CC(C)Cn1c(=O)c2ccccc2n2c(CCC(=O)N3CCC(Cc4ccccc4)CC3)nnc12,-2.5,0.755%,-56.6,-9.36,
Cn1ccc2c(C(=O)NCCc3cnc[nH]3)nc(-c3ccc(N4CCOCC4)cc3)cc21,-6.99,-0.183% [at 85.7 µM],2.75,-6.64,
COc1ccc(CCNC(=O)c2ccc(CN3C(=O)CCn4nccc43)cc2)cc1OC,-29.4,,-12.4,-27,24.1 µM (active)
NC(=O)C1(N2CCCCC2)CCN(c2nc3c(S(=O)(=O)c4ccccc4)nnn3c3ccccc23)CC1,-1.9,0%,-8.86,-8.88,
COc1ccc(-c2cc3nc4c(c(=O)n3[nH]2)CN(C(=O)CN(C)S(=O)(=O)c2cnc[nH]2)CC4)cc1,-19.9,,-27.5,-19.5,21.5 µM (active)
CCn1cc(CN2CCCC23CCN(c2cc(C)nc4ccccc24)CC3)c(C)n1,3.11,4.01%,-3.44,6.12,
CCCC1c2cccn2CCN1C(=O)Nc1ccccc1C(F)(F)F (stereo unspecified),-12.1,-8.26%,-18.7,-13.3,
Cc1ccc([C@@H]2CN(c3cc(N4CCC(O)CC4)ncn3)C[C@H]2N(C)C)cc1,-2.09,-0.694%,-5.73,-0.207,
CC(C)CCn1c(=O)c2ccccc2n2c(CCC(=O)N3CCN(c4cccc(Cl)c4)CC3)nnc12,1.55,1.8%,-55.2,-8.01,
Cc1ccc2nc(CN(C)C(=O)C3CCC(=O)N(C4CCCCCC4)C3)[nH]c2c1 (stereo unspecified),-3.1,-4.65%,-9.1,-9.49,
CCCCN1C(=O)c2cc(C(=O)Nc3cc(C)cc(C)c3)nn2CC1(C)C(=O)NC1CCCC1 (stereo unspecified),-1.58,0%,1.44,-4.22,
CCN(CC)CCCNC(=O)CCc1nnc2n(Cc3ccc(F)cc3)c(=O)c3ccccc3n12,2.05,0%,-4.75,1.85,
Cn1cc2c3c(cccc31)CN(C(=O)c1ccccc1F)CC2,-1.46,8.53%,-50.7,-0.857,
CC(C)CCn1c(=O)c2ccccc2n2c(CCC(=O)N3CCN(c4ccccc4F)CC3)nnc12,1.06,0%,-60.1,-4.6,
COc1ccc(-c2nnn3c2nc(N2CCOCC2)c2ccccc23)cc1,-38.9,,-27.8,-35.3,19.2 µM (active)
COc1ccc(NC(=O)CCc2ccnc(N3CCCC3)c2)c(OC)c1,-5.64,-3.43%,-4.13,-2.38,
Cc1cc(NS(=O)(=O)c2ccc3[nH]c(=O)[nH]c3c2)ccc1Br,1.24,0.289%,-14.5,-63.7,
Cc1cccc(N2CCN(C(=O)c3ccc4c(=O)[nH]c5c(C(=O)NC(C)C)sc(=S)n5c4c3)CC2)c1C,-37.2,0.0257%,-76.7,-28.7,
CCCC1c2cccn2CCN1C(=O)Nc1ccc(Br)c(C)c1 (stereo unspecified),-4.66,-2.02%,-7.57,-6.57,
Cc1noc(C)c1-c1cc(-c2ccc(CN(C)C)cc2)cn2cncc12,-2.27,-8.74% [at 85.7 µM],-10.7,-3.78,
